From PubChem BioAssay (NCI)
Compounds without any hit were thinned out: in the full panel of roughly 79,000, 15% have a hit. Values without a mark were called inactive. Activity calls are given as the source filed them. No stated cut-off is given here; in the data, active means growth inhibition above about 70%; inactive means the rest.

Columns and labels:
[1] = NCI Yeast Anticancer Drug Screen. Data for the rad52 strain (AID 147);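 further: 0% = growth of vehicle-treated control cultures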; conditions: S. cerevisiae rad52 mutant growth inhibition, hits give high values
In short: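 Screen used a yeast mutant impaired in DNA repair. After compound exposure, growth was measured. Values reflect inhibition compared with vehicle-treated cells.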

[2] = NCI Yeast Anticancer Drug Screen. Data for the wt1 strain (AID 149);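 further: 0% = growth of vehicle-treated wt1 cultures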; conditions: S. cerevisiae wt1 strain (SPY 50644) growth inhibition, hits give high values
In short: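 Readout: yeast growth inhibition, normalised to vehicle controls, in the wt1 strain exposed to test compounds.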

[3] = NCI Yeast Anticancer Drug Screen. Data for the rad50EPP+ strain (AID 151);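 further: 0% = growth of vehicle-treated control cultures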; conditions: S. cerevisiae rad50 mutant strain, hits give high values
In short: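 Exposing the rad50EPP+ strain to each compound, growth was compared with vehicle-only cultures to give inhibition.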

[4] = NCI Yeast Anticancer Drug Screen. Data for the mgt1 strain (AID 153); conditions: S. cerevisiae mgt1 mutant growth inhibition, hits give high values
In short: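 Genetically defined yeast (mgt1) treated with compound; inhibition of growth expressed against vehicle-treated controls.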

[5] = NCI Yeast Anticancer Drug Screen. Data for the rad50 strain (AID 155);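 further: 0% = growth of vehicle-only cultures of the same strain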; conditions: S. cerevisiae rad50 strain growth inhibition, hits give high values
In short: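 Compounds were tested on a yeast strain with an engineered DNA damage repair alteration; the reported value is growth inhibition normalised to vehicle treatment.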

[6] = NCI Yeast Anticancer Drug Screen. Data for the mec2-1 strain (AID 157); conditions: S. cerevisiae mec2-1 strain, hits give high values
In short: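 Readout is yeast growth inhibition, normalised to vehicle-treated controls, in the mec2-1 strain exposed to compound.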

[7] = NCI Yeast Anticancer Drug Screen. Data for the sgs1 mgt1 strain (AID 161);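 further: 0% = growth of cultures given vehicle only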; conditions: S. cerevisiae sgs1 mgt1 strain, hits give high values
In short: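 Compounds are added to genetically altered yeast, and growth is compared with cultures given vehicle alone to give percent inhibition.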

[8] = NCI Yeast Anticancer Drug Screen. Data for the CLN2oe strain (AID 163);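 further: 0% = growth of vehicle-only control cultures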; conditions: S. cerevisiae CLN2oe strain, hits give high values
In short: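 Values reflect how much compound exposure reduced yeast growth, referenced to vehicle-exposed cells. Assay organism is a strain with a defined genetic change affecting cell-cycle control.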

[9] = NCI Yeast Anticancer Drug Screen. Data for the cln2 rad14 strain (AID 165);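 further: 0% = growth equal to vehicle treated cultures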; conditions: S. cerevisiae cln2 rad14 strain, hits give high values
In short: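 Relative to vehicle controls, growth inhibition of compound-treated cln2 rad14 yeast was recorded.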

[10] = NCI Yeast Anticancer Drug Screen. Data for the bub3 strain (AID 167); conditions: S. cerevisiae bub3 mutant strain, hits give high values
In short: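 Growth of a checkpoint-deficient yeast mutant is measured after compound exposure. Values represent inhibition relative to vehicle.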

[11] = NCI Yeast Anticancer Drug Screen. Data for the wt2 strain (AID 169);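 further: 0% = growth of vehicle-treated yeast cultures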; conditions: S. cerevisiae wt2 strain growth inhibition, hits give high values
In short: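 Values express reduction in yeast growth under compound treatment, referenced to vehicle-treated cells.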

[12] = NCI Yeast Anticancer Drug Screen. Data for the mlh1 strain (AID 171);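 further: 0% = growth of vehicle-treated control cultures of the same strain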; conditions: S. cerevisiae mlh1 strain growth inhibition, hits give high values
In short: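 Steps: expose the defined-mutant yeast strain to compound; expose a parallel culture to vehicle; measure growth; express compound effect as inhibition relative to the vehicle culture.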

[13] = NCI Yeast Anticancer Drug Screen. Data for the sgs1 strain (AID 173);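 further: 0% = growth of vehicle-only control cultures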; conditions: S. cerevisiae sgs1 mutant, hits give high values
In short: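 Treat defined-mutant yeast with compound; measure growth; calculate inhibition relative to vehicle-treated cells.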

[14] = NCI Yeast Anticancer Drug Screen. Data for the mlh1 rad18 strain (AID 175); conditions: S. cerevisiae mlh1 rad18 strain growth inhibition, hits give high values
In short: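 Test agents were incubated with a yeast strain of defined genotype (DNA damage repair defect). Inhibition of growth was derived by comparison with vehicle-exposed cultures.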

[15] = NCI Yeast Anticancer Drug Screen. Data for the rad18 strain (AID 177); conditions: S. cerevisiae rad18 mutant growth inhibition, hits give high values
In short: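 A genetically defined yeast mutant impaired in DNA damage repair was treated with test compounds, then its growth was measured against cultures receiving vehicle alone.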

[16] = at 5.0 µM (retest, dose inferred, filed as 0.5)
[17] = at 50.0 µM (retest, dose inferred, filed as 5.0)

SMILES: COc1cc(O)c2c(c1O)C(=O)c1cc(C)ncc1C2=O
- growth inhibition ([1]; at 1.2 µM): 9%
- growth inhibition ([1]; at 3.7 µM): 16%
- growth inhibition ([1]; at 11.0 µM): 29%
- growth inhibition ([1]; at 33.0 µM): 51%
- growth inhibition ([1]; at 100.0 µM): 72% (active)
- growth inhibition ([2]; at 1.2 µM): 6%
- growth inhibition ([2]; at 3.7 µM): 24%
- growth inhibition ([2]; at 11.0 µM): 36%
- growth inhibition ([2]; at 33.0 µM): 39%
- growth inhibition ([2]; at 100.0 µM): 48%
- growth inhibition ([3]; at 1.2 µM): 8%
- growth inhibition ([3]; at 3.7 µM): 20%
- growth inhibition ([3]; at 11.0 µM): 19%
- growth inhibition ([3]; at 33.0 µM): 48%
- growth inhibition ([3]; at 100.0 µM): 52%
- growth inhibition ([4]; at 1.2 µM): 5%
- growth inhibition ([4]; at 3.7 µM): 4%
- growth inhibition ([4]; at 11.0 µM): 15%
- growth inhibition ([4]; at 33.0 µM): 39%
- growth inhibition ([4]; at 100.0 µM): 60%
- growth inhibition ([5]; at 1.2 µM): 8%
- growth inhibition ([5]; at 3.7 µM): 13%
- growth inhibition [5, 16]: 9%
- growth inhibition ([5]; at 11.0 µM): 33%
- growth inhibition ([5]; at 33.0 µM): 57%
- growth inhibition [5, 17]: 48%
- growth inhibition ([5]; at 50.0 µM): 65.7%
- growth inhibition ([5]; at 100.0 µM): 86% (active)
- growth inhibition ([6]; at 1.2 µM): 10%
- growth inhibition ([6]; at 3.7 µM): 10%
- growth inhibition [6, 16]: 8%
- growth inhibition ([6]; at 11.0 µM): 9%
- growth inhibition ([6]; at 33.0 µM): 9%
- growth inhibition [6, 17]: 44%
- growth inhibition ([6]; at 50.0 µM): 23.2%
- growth inhibition ([6]; at 100.0 µM): 23%
- growth inhibition [7, 16]: 9%
- growth inhibition [7, 17]: 84% (active)
- growth inhibition ([7]; at 50.0 µM): 69.9%
- growth inhibition ([8]; at 1.2 µM): 16%
- growth inhibition ([8]; at 3.7 µM): 11%
- growth inhibition ([8]; at 11.0 µM): 5%
- growth inhibition ([8]; at 33.0 µM): 10%
- growth inhibition ([8]; at 100.0 µM): 12%
- growth inhibition [9, 16]: 1%
- growth inhibition [9, 17]: 12%
- growth inhibition ([9]; at 50.0 µM): 18.9%
- growth inhibition ([10]; at 1.2 µM): 14%
- growth inhibition ([10]; at 3.7 µM): 13%
- growth inhibition [10, 16]: 5%
- growth inhibition ([10]; at 11.0 µM): 26%
- growth inhibition ([10]; at 33.0 µM): 51%
- growth inhibition [10, 17]: 42%
- growth inhibition ([10]; at 50.0 µM): 75.9% (active)
- growth inhibition ([10]; at 100.0 µM): 73% (active)
- growth inhibition ([11]; at 1.2 µM): 39%
- growth inhibition ([11]; at 3.7 µM): 60%
- growth inhibition ([11]; at 11.0 µM): 83% (active)
- growth inhibition ([11]; at 33.0 µM): 91% (active)
- growth inhibition ([11]; at 100.0 µM): 95% (active)
- growth inhibition ([12]; at 1.2 µM): 7%
- growth inhibition ([12]; at 3.7 µM): 21%
- growth inhibition ([12]; at 11.0 µM): 41%
- growth inhibition ([12]; at 33.0 µM): 54%
- growth inhibition ([12]; at 100.0 µM): 87% (active)
- growth inhibition ([13]; at 1.2 µM): 12%
- growth inhibition ([13]; at 3.7 µM): 29%
- growth inhibition ([13]; at 11.0 µM): 77% (active)
- growth inhibition ([13]; at 33.0 µM): 88% (active)
- growth inhibition ([13]; at 100.0 µM): 84% (active)
- growth inhibition [14, 16]: 17%
- growth inhibition [14, 17]: 83% (active)
- growth inhibition ([14]; at 50.0 µM): 64.8%
- growth inhibition ([15]; at 1.2 µM): 4%
- growth inhibition ([15]; at 3.7 µM): 21%
- growth inhibition ([15]; at 11.0 µM): 28%
- growth inhibition ([15]; at 33.0 µM): 40%
- growth inhibition ([15]; at 100.0 µM): 60%
